# The sample as a whole holds a higher share of hits than the screen did.
# D1 allo mod: D1 dopamine receptor (human) allosteric modulation. P21728. HEK293 D1, CRE-luciferase, dopamine EC30 potentiation; actives deviate in either direction. B-score at 10 µM. hit rate 5.9% among 58,000. AID 641;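 active = luminescence count or its row- and column-corrected plate score outside the 99.7% band of the plate's sample wells, on either side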
# DAT uptake mod: modulates human dopamine transporter uptake under cocaine; LLC-PK1 hDAT cells, [14C]-dopamine uptake with cocaine IC80; actives deviate in either direction; Q01959; hit rate 1.3% among 110,000; B-score at 10 µM;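 active = Z score or B-score, a plate-position-corrected score, falls beyond the plate's 99.7% confidence bounds, in either direction; inactive = both scores lie inside the 99.7% bounds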;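 note: scored against the spread of the other compound wells on the same plate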
# Target sequence (Q01959 whole entry, looked up): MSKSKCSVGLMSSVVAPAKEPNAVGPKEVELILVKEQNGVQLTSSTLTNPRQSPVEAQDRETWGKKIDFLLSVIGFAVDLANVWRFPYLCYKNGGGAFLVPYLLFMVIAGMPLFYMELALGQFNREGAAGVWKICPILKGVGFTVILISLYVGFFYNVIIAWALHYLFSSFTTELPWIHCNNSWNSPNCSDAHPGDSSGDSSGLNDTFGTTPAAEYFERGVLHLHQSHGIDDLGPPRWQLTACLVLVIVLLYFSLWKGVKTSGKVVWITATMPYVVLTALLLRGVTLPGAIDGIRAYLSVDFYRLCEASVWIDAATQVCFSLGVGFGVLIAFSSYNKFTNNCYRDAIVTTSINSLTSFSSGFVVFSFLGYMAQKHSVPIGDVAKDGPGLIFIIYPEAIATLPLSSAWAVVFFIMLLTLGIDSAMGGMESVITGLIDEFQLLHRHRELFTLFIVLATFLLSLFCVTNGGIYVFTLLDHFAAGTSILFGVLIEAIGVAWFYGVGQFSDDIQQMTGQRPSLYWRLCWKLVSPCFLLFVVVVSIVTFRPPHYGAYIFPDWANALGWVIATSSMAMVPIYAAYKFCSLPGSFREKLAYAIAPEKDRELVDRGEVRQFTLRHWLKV
# ROCK2 inh: ROCK2 (human) kinase inhibition; purified ROCK2, Kinase-Glo ATP depletion luminescence; inhibition, % at 6 µM; O75116; hit rate 0.35% among 60,000;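 active = inhibition above the screen-wide mean inhibition plus 3 SD, cut at about 18% in these data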;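 note: plate controls were DMSO wells for no effect and Y-27632 control wells after no-enzyme background subtraction for full effect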
# PKA kinase inh: blocks human protein kinase A activity; P17612; PKA Kemptide phosphorylation, Kinase-Glo ATP luminescence; inhibition, % at 6 µM; hit rate 0.1% among 65,000; AID 524;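 active = inhibition above the screen-wide mean inhibition plus 3 SD, cut at about 21% in these data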
# Numbers without * were called inactive; nt = not tested or not shown.
SMILES,D1 allo mod,DAT uptake mod,ROCK2 inh,PKA kinase inh
CN1CCN(c2ccc(NC(=O)c3cccc(OCc4ccccc4)c3)cc2)CC1,-5.9*,nt,7,8
CCOC(=O)CSc1nnc(Cc2ccccc2)n1-c1ccc(C)cc1,nt,0.13,nt,nt
CCc1ccc(N(C(=O)CNC(=O)c2cccs2)C(C(=O)NC(C)(C)C)c2cc(OC)c(OC)c(OC)c2)cc1 (stereo not given),nt,0.51,nt,nt
Cc1nnc(SCCn2c(N3CC(C)CC(C)C3)nc3c2c(=O)[nH]c(=O)n3C)s1 (stereo not given),0.35,0.63,-1,1
Cc1ccc(-n2c(SCC(=O)Nc3cc(C)on3)nc3c(c2=O)SC(C)C3)cc1 (stereo not given),2.3,-0.32,3,-1
O=C(CN1CCN(CC(=O)Nc2ccccc2Cl)CC1)Nc1ccc2c(c1)OCCO2,-1.8,-0.0088,0,-3
Clc1cccc(-c2ccc(/C=N/n3cnnc3)o2)c1,-5.1*,-0.021,5,6
Cc1ccc(C(=O)CCC(=O)Nc2cccnc2)cc1C,0.5,-8.5*,3,-1
COc1ccccc1NC(=O)Cn1cnc2sc(C(=O)NCc3ccco3)c(C)c2c1=O,-0.21,1.9*,nt,4
CC(C)c1ccc2oc(-c3cc(N)ccc3O)nc2c1,-3.9*,-0.33,0,1
CCc1cc2c(=O)c(Oc3ccccc3)c(C)oc2cc1O,-0.99,-2.5*,1,-2
O=c1cc(Nc2ccc3c(c2)OCO3)[nH]c(=O)n1-c1ccc(Br)cc1,-7.6*,0.053,nt,10
C#CCNC(=O)C1=C[C@@H](c2csc3ccccc23)C[C@@H](OCc2ccc(CO)cc2)O1,nt,0.56,nt,nt
CCCn1nnc(NC(=O)c2cc(Br)cc(Br)c2OC)n1,nt,0.73,5,5
Clc1ccc(-c2nnc(N3CCCC3)nn2)cc1,-2.5*,0.19,nt,0
Cn1c(C(=O)N2CCN(c3ccc(F)cc3)CC2)cc2c(=O)n(C)c3ccccc3c21,-0.71,nt,6,6
Nc1ccc2cn[nH]c2c1,1.1,0.19,23*,8
CN(C(=S)Nc1ccccc1F)C1(c2ccccc2Cl)CCCCC1=O (stereo not given),nt,-2,nt,nt
Cc1cc2ncn(C(=O)c3c(-c4ccccc4)noc3C)c2cc1C,0.45,-2.3*,5,8
COc1ccc(N2CC(O)=C(c3n(C)c4ccccc4[n+]3C)C2=N)cc1,nt,0.91,nt,nt
COc1ccc(NC(=O)CCCCn2c(=O)[nH]c3ccccc3c2=O)cc1,0.4,-7.7*,-4,-5
COC(=O)c1oc2ccc(Br)cc2c1NC(=O)CCCN1C(=O)c2ccccc2C1=O,0.47,-0.24,3,2
O=C(NC(=S)Nc1ccc(Oc2ccccc2)cc1)c1ccc(Cl)cc1,nt,2.6*,nt,nt
COc1cccc(NC(=O)CCc2nc(-c3ccccc3F)no2)c1,nt,-1.4,nt,nt
O=C(NCCc1ccc(Cl)cc1)C1CCN(S(=O)(=O)N2CCC3(CC2)OCCO3)CC1,0.054,-0.034,5,13
SMILES,D1 allo mod,DAT uptake mod,ROCK2 inh,PKA kinase inh
N=c1c2c(n(Cc3ccc(Cl)cc3)c3c1CCC3)CCC2,-3.5,-6.7*,-3,-2
CNC(=O)c1[nH]cnc1C(=O)N[C@@H](C)C(=O)OC(C)(C)C,nt,-1.5,nt,nt
COCCn1c(C)cc(C(=O)COC(=O)c2cc3c(s2)CCC3)c1C,-0.53,0.97,1,4
O=C(Nc1ccc(N2CCOCC2)cc1)Nc1ccc2nc(-c3ccco3)c(-c3ccco3)nc2c1,2.7,2.2,42*,4
CCCCOC(=O)CSc1nc2c(c(=O)[nH]c(=O)n2C)n1C/C=C(\C)Cl,-0.49,0.23,2,1
CC12CN(S(=O)(=O)c3ccccc3)CC(C)(CN(S(=O)(=O)c3ccccc3)C1)C2,nt,-0.45,nt,nt
Cc1nc(N)sc1-c1csc(Nc2ccc(Cl)cn2)n1,1.1,4.5*,3,9
Cc1ccc2c(c1)COc1c3ccc(C(=O)NC(C)C)cc3nn1-2,nt,-0.099,nt,nt
CC1Cc2ccccc2N1c1ncnc2c1nnn2Cc1ccccc1Cl (stereo not given),nt,1.4,nt,nt
O=C(NCc1ccc(Cl)cc1)c1cnccn1,nt,-2.8*,nt,nt
CCC1C(C#N)=C(N)OC2=C1C(=O)CC(C)(C)C2 (stereo not given),0.079,0.043,7,7
COc1ccc(CCNc2oc(-c3ccccc3OC)nc2C#N)cc1OC,3.1,4.6*,7,13
O=C(c1cccn2c(=O)c3ccccc3nc12)N1CCN(Cc2ccc3c(c2)OCO3)CC1,-0.54,3.2*,nt,1
CCOC(=O)CNC(=O)c1sc2ncnc(N3CCc4ccccc4C3)c2c1C,nt,0.67,nt,nt
CCc1cc2c(CN3CCN(C)CC3)cc(=O)oc2cc1O,-0.82,-9.5*,10,3
CCOC(=O)c1c(C)[nH]c(C(=O)O)c1C,-0.21,-1,-1,-2
Cc1sc2nc(SCC(=O)c3cc(C)n(CC4CCCO4)c3C)n(C(C)C)c(=O)c2c1C (stereo not given),-2.3*,2,3,1
Cc1c(C(=O)N2CCCCC2)oc2ccc(S(=O)(=O)N3CC(C)CC(C)C3)cc12 (stereo not given),-1.1,-0.097,1,-1
CCOC(=O)C1CCN(c2c(NCc3ccc(C(=O)NC(C)CC)cc3)c(=O)c2=O)CC1 (stereo not given),-3.2*,0.16,6,13
CCOC(=O)/C(C(=O)Nc1ccccc1Cl)=C1/NC(C)(C)Cc2ccccc21,nt,2.8*,nt,nt
CCC(C)(C)n1nnnc1C(c1cc2cc(C)cc(C)c2[nH]c1=O)N1CCN(C(=O)c2ccco2)CC1 (stereo not given),nt,1.5,nt,nt
CN(C)C=Nc1ncc2c3ccccc3n(Cc3ccccc3)c2c1C#N,-2.1,0.58,-2,2
Cc1onc(-c2c(Cl)cccc2Cl)c1C(=O)N1CCc2ccccc21,-4.8*,-2,5,3
CC(=O)n1cc([C@H]2C=C(C(=O)N3CCN(Cc4ccc5c(c4)OCO5)CC3)O[C@@H](OCCCCO)C2)c2ccccc21,nt,2.5*,nt,nt
CCCCC(=O)N1C/C=C\C(c2ccc(OC)cc2)N(Cc2ccc(F)cc2)C(=O)C1 (stereo not given),nt,0.095,nt,nt
SMILES,D1 allo mod,DAT uptake mod,ROCK2 inh,PKA kinase inh
COc1ccc(-n2c(C)cc(C(=O)Cn3c(NCCO)nc4ccccc43)c2C)cc1,-0.39,2.1*,4,7
CC(O)(CS(=O)(=O)Cc1ccccc1)C(=O)Nc1ccc(C(F)(F)F)cc1 (stereo not given),nt,-0.0083,nt,nt
C=C(C(=O)O)C1CCC2(C)CCCC(C)(O)C2C1 (stereo not given),nt,-1.1,nt,nt
CC(=O)N1CCc2cc(S(=O)(=O)NC(CC(C)C)C(=O)Nc3cc(C)ccn3)ccc21 (stereo not given),-4*,-0.73,1,4
Cc1oc(-c2ccc(Cl)cc2)nc1CN1CCC(C(=O)N2CCc3ccccc3C2)CC1,-0.63,2.6*,4,10
Cn1c(=O)c2c(nc3sccn32)n(C)c1=O,-1.2,0.43,nt,3
Cc1nn2c(c1-c1ccccc1)NC1=C(C(=O)CCC1)C2c1cccnc1 (stereo not given),-0.26,nt,-2,-8
NC(=O)c1ccccc1N/C=C/C(=O)c1ccccc1,-2.5*,0.29,-16,-6
CN(C)/C=C(\C#N)C(=O)Nc1ccc(F)cc1,nt,-2.2*,nt,nt
Cc1ccc(-c2c3c(=O)n(C)c(=O)n(C)c3c3nnc4ccccc4n23)cc1,0.66,nt,2,-4
COc1cc2nc(-c3cccs3)oc(=O)c2cc1OC,5.6*,-0.33,1,-4
COc1ccc(-c2cc(C(F)(F)F)nc(SCC(=O)Nc3cc(C)on3)n2)cc1OC,24*,-0.34,8,3
Cc1ccccc1-n1nc2c(c1NC(=O)c1c(-c3ccccc3Cl)noc1C)CSC2,-0.96,0.0019,5,7
CC1CCCCN1S(=O)(=O)c1ccc2c(c1)oc(=O)n2CC(=O)O (stereo not given),-0.45,-2.3*,8,16
O=C(c1cccc(N2C(=O)C3CC=CCC3C2=O)c1)N1CCN(c2ccccc2)CC1 (stereo not given),0.09,nt,17,11

# Assay outcomes: PubChem, several laboratories
